Compounds with a hit are over-represented: about 17% of the library has one in this group of screens.
ATXN viability: Viability Counterscreen for Primary qHTS for Inhibitors of ATXN expression | S2 cells (HEK-293 line with an ATXN2-luciferase reporter) viability, CellTiter-Fluor protease fluorescence, 24 h | Potency, µM (series often up to 56.7 µM), hits mostly cytotoxic | 400,000 tested, 0.49% active; note: nearly all actives have a fitted effect of over 40% in size
TGFb SMAD3 inh: qHTS for Inhibitors of TGF-b. HepG2 CAGA-GFP TGF-b/SMAD3 reporter, GFP fluorescence, 18 h; TGF-beta stimulated, 500 pg/mL final. Potency, µM (doses to about 46.1 µM), for inactives: at the highest dose activity, negative = inhibition, most hits filed as inhibitors. AID 588855, 2011. 410,000 tested, 1.2% active; note: % is set by controls: 0 for no effect and ±100 for the full control effect; nearly all actives have a fitted effect of over 65% in size
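Inhibition was scored as loss of TGF-beta-induced (500 pg/mL final, 18 hours, 37 degrees C) GFP in HEPG2 cells carrying a CAGA-GFP reporter, in DMEM with 1% FBS. Well GFP was summed per cell; Activity was normalised to unstimulated and stimulated DMSO wells, then concentration-response fitting.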
ATXN2 expr inh: Primary qHTS for Inhibitors of ATXN expression; HEK-293 ATXN2-luciferase reporter, luminescence, 24 h; Potency, µM (doses to about 57 µM), without a hit: top-dose activity change, negative = inhibition, usual class: inhibitors; 360,000 tested, 0.72% active; AID 1745845, 2022; note: % is set by controls: 0 for no effect and ±100 for the full control effect; nearly all actives have a fitted effect of over 55% in size
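ATXN2-luciferase reporter cells (luciferase flanked by upstream and downstream ATXN2 gene portions) were treated 24 h at 37 °C with compounds at up to 57 uM. SteadyGlo luminescence gave expression; GF-AFC fluorescence gave viability.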
TDP1 cell noCPT: qHTS for Inhibitors of human tyrosyl-DNA phosphodiesterase 1 (TDP1): qHTS in cells in absence of CPT; DT40 Tdp1-/- hTDP1 cells, no CPT, ATP luminescence, 48 h; Potency, µM (titrated, usually from 46.2 µM), for the others: top-dose activity change, negative = growth inhibition, most hits filed as inhibitors; 420,000 tested, 15% active; AID 686978, 2013; note: % is set by controls: 0 for no effect and ±100 for the full control effect; nearly all actives have a fitted effect of over 55% in size
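DT40 Tdp1-/-;hTDP1 cells, no CPT (DMSO vehicle only), 400 cells/well; compounds pin-transferred; ≥48 hr, 37 °C; CellTiter-Glo 30 min RT dark, luminescence read.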
HepG2 tox: qHTS for Inhibitors of TGF-b: Cytotox Counterscreen; HepG2 CAGA-GFP viability, ATP luminescence, 18 h; Potency, µM (top dose mostly 46.1 µM), inactives show at the top dose activity change, negative = cytotoxicity, actives largely listed as cytotoxic; 410,000 tested, 0.76% active
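HepG2 CAGA-GFP cells (1000/well, DMEM with 1% FBS) received compound, then TGF-beta at 500 pg/mL final, and were incubated 18 hours at 37 degrees C. Viability was read by CellTiter-Glo luminescence. Media-only wells were set as complete cell-killing and DMSO as no toxicity.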
TDP1 cell CPT: qHTS for Inhibitors of human tyrosyl-DNA phosphodiesterase 1 (TDP1): qHTS in cells in presence of CPT; AID 686979, 2013; Potency, µM (doses to about 46.2 µM), for the others: at the top dose activity change, negative = growth inhibition, usual class: inhibitors; chicken DT40 Tdp1-/-;hTDP1 cells + 20 nM CPT, ATP luminescence, 48 h; 420,000 tested, 12% active; note: % is set by controls: 0 for no effect and ±100 for the full control effect; nearly all actives have a fitted effect of over 55% in size
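Chicken DT40 Tdp1-/- cells complemented with human TDP1, 400 cells/well, exposed to compounds plus 20 nM camptothecin for at least 48 h at 37 C; viability read as ATP content by CellTiter-Glo luminescence.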
The depositor's hits bear a star; i = inactive; ? = inconclusive; . = not tested or not shown; ! = not confirmed by another sample. Calls come from the whole dose curve; as a rule, active = well fitted curve in the direction sought with a large enough effect; inconclusive = small, poorly fitted or top-dose-only effect, or another doubt; inactive = no such curve, though single readings can be large; an effect the other way counts as inactive or inconclusive. Potency is the fitted concentration of half-maximal effect.

SMILES	ATXN viability	TGFb SMAD3 inh	ATXN2 expr inh	TDP1 cell noCPT	HepG2 tox	TDP1 cell CPT
CC(C)c1ccc(NC(=O)C2(C)Cc3c(-c4cccc(C(F)(F)F)c4)ccnc3O2)cc1 (stereo unspecified)	?	11%	0%	?	-21%	16µM*
COc1cccc(CNC(=O)CCCn2c(=O)c3cccn3c3cccnc32)c1OC	.	-20%	.	?	-9%	?
CCOC(=O)Cc1csc(/N=C/c2c(O)n(-c3ccccc3C(F)(F)F)c(=O)c3ccccc23)n1	.	-2%	-15%	?	1%	21µM*
COc1cc(/C=C(\C#N)c2nc3ccccc3s2)ccc1OCC(=O)Nc1ccccc1	.	-3%	?	4.6µM*	-29%	5.2µM*
CC(O)(c1cccc(F)c1)c1nc(-c2ccoc2)cs1 (stereo unspecified)	i	10%	-7%	?	1%	?
Cc1ccc(C(=O)Nc2nc(=O)n(C(=O)CC(C)C)s2)cc1	i	6%	?	-18%	-11%	-29%
COc1ccc(N2CCN(C(=O)c3ccc(CS(=O)Cc4ccc(C)cc4)o3)CC2)cc1 (stereo unspecified)	i	-10%	-21%	?	-19%	?
C#CCNC(=O)C1=C[C@@H](c2cn(C(C)=O)c3ccccc23)C[C@@H](OCc2ccc(CO)cc2)O1	i	-4%	-6%	23µM*	-10%	23µM*
CCOc1ccc(S(=O)(=O)n2cnc3cc(C)c(C)cc32)cc1	i	?	?	8.2µM*	-10%	?
COc1ccc(S(=O)(=O)N(Cc2nc(-c3ccc(Cl)cc3)no2)C2CCCCC2)cc1	.	?	.	21µM*	-36%	21µM*
Cc1cc[n+](C2=C([O-])c3ccccc3C(=O)/C2=N\S(=O)(=O)c2cccs2)cc1C	i	-25%	-31%	?	-12%	?
S=c1[nH]c(-c2ccccc2)cn1/N=C/c1cccs1	i	-21%	23%	8.2µM*	4%	-97%
COCCn1c(=O)c(-c2ccc(F)cc2)nc2cnc(OCc3ccccc3)nc21	.	.	.	-8%	.	1%
Cc1onc(-c2ccccc2Cl)c1C(=O)N1CCN(C/C=C/c2ccccc2)CC1	i	?	0%	10µM*	-43%	?
COc1ccc(Nc2nc3c(S(=O)(=O)c4ccccc4)nnn3c3ccc(Cl)cc23)cc1OC	i	?	-1%	0%	-25%	0%
COc1ccc(C2(CNC(=O)c3ccc(OC)c([N+](=O)[O-])c3)CCCCC2)cc1OC	i	5%	5%	21µM*	-17%	?
Cc1cc(C)c2c(=O)n(CC(=O)Nc3cccc(Cl)c3C)sc2n1	i	?	4%	3.7µM*	-59%	5.2µM*
CCOc1cc(/C=N/NC(=O)Cn2nc([N+](=O)[O-])cc2C)cc(Br)c1OCc1ccccc1F	i	22%	-17%	?	1%	21µM*
COc1ccc(N2CCN(C(=O)c3cc4c(-c5ccccc5F)nn(C)c4s3)CC2)cc1	i	?	-29%	9.2µM*	-23%	?
CC1CCN(S(=O)(=O)c2cn(CC(=O)Nc3ccc(OC(F)(F)F)cc3)cn2)CC1	i	-19%	-4%	27%	-4%	8%
Cc1ccc(N=C2NC(=O)/C(=C\c3ccsc3)S2)c(C)c1	i	?	6%	?	-36%	16µM*
O=c1c(-c2cccc(Cl)c2)nc2cncnc2n1Cc1ccccc1	.	.	.	6%	.	?
CCc1ccc(CN(C)C(=O)C2CCC(=O)N(CC3CCCCC3)C2)cc1 (stereo unspecified)	i	?	17%	?	-33%	23µM*
CCn1cc(C(=O)NCC(OC)OC)c(=O)c2cc(S(=O)(=O)N3CCC(C)CC3)ccc21	i	-17%	.	10µM*	-38%	?
COC(=O)Cn1c(SCCOc2ccccc2Cl)nc2ccccc21	i	-26%	6%	?	-11%	-4%
SMILES	ATXN viability	TGFb SMAD3 inh	ATXN2 expr inh	TDP1 cell noCPT	HepG2 tox	TDP1 cell CPT
C/C(=N/NC(=O)CN1CCN(Cc2ccccc2)CC1)c1ccc([N+](=O)[O-])cc1	i	-12%	-16%	?	-22%	4%
CC1CCCN(S(=O)(=O)c2cccc(C(=O)NCCCN3CCCC3=O)c2)C1 (stereo unspecified)	i	-7%	.	-6%	-21%	-7%
O=S(=O)(c1cccc(F)c1)N1CCN(Cc2cc3c(cc2Br)OCCO3)CC1	i	?	-21%	?	-11%	?
Nc1cc(C(=O)OCC(=O)NCCNC(=O)COC(=O)c2ccc(Cl)c(N)c2)ccc1Cl	i	19%	-17%	?	2%	3%
COc1ccc(N2CCN(S(=O)(=O)c3csc(C(N)=O)c3)CC2)cc1	.	34%	.	-5%	-1%	-15%
Cc1ccc(NC(=O)CSCC(=O)N2CCN(Cc3ccc4c(c3)OCO4)CC2)cc1	?	8%	-2%	-1%	4%	-13%
CCCCCCCC/C=C\CCCCCCCC(=O)NCCO	i	-21%	4%	?	-8%	?
CCCCn1c(O)c(N=NC(=O)c2ccncc2)c2cc(Br)ccc21	?	0%	-9%	?	8%	?
O=C(NC1CCCCC1)C(c1cccnc1)N(CCc1ccccc1)C(=O)Cc1cccs1 (stereo unspecified)	i	10%	-5%	10µM*	2%	?
COCCn1c(-c2ccc(Cl)cc2)cnc1SCC(=O)NCCc1ccc(OC)c(OC)c1	i	-26%	.	?	-15%	21µM*
COc1ccc(CC(=O)Nc2sc3c(c2C(N)=O)CCCC3)cc1OC	i	-12%	-18%	18µM*	7%	?
CN(C)CCCN1c2ccccc2Sc2ccc(Cl)cc21	i	?	20µM*!	23µM*!	18µM*!	11µM*!
CN(Cc1ccccc1)C(=O)c1ccc(CSc2nc3cccnc3n2Cc2ccccc2)cc1	?	20µM*	-14%	?	-74%	12µM*
